Pf Dd2 inh = P. falciparum Dd2 growth inhibition; AID 1159554; 94,000 compounds, 2.3% hits; activity change, % at 10 µM; SYBR Green, 72 h; active compounds read low; in the data active = activity change below about -80%; inconclusive = no clear call, values can overlap the other calls
C diff growth = blocks growth of Clostridium difficile | growth activity, negative = inhibition, % at 16 µg/mL (by protocol) | 86,000 compounds, 0.25% hits | Clostridium difficile clinical isolate growth, OD600, 24 h; active compounds read low;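 active = mean growth activity at or below -80% and every replicate also at or below -80%; inconclusive = mean at or below -80% but some replicate above -80%; inactive = mean growth activity above -80%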;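 also: 0% = DMSO wells and -100% = levofloxacin 16 µg/mL wells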
T cruzi growth-1 = T. cruzi proliferation inhibition; T. cruzi beta-gal in NIH3T3, GalScreen luminescence, 90 h; inhibition, % at 8.34 µM; 77,000 compounds, 5.9% hits; AID 624255;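 active = mean inhibition above about 93%, with at least 55% of replicates each passing it, limit read from the data, passing the limit was not always enough; inconclusive = only one of those two conditions holds; inactive = neither condition holds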
T cruzi growth-2 = inhibitors of T. cruzi proliferation | 5,600 compounds, 72% hits | T. cruzi beta-gal in NIH3T3, GalScreen luminescence, 90 h | inhibition, % at 8.35 µM | AID 651739 | shares compounds with T cruzi growth-1;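 active = mean replicate inhibition above about 95% and at least 55% of replicates individually reaching it, limit read from the data; inconclusive = only one of the two criteria is met; inactive = neither criterion is met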
T cruzi growth-3 = blocks T. cruzi growth in NIH3T3 host cells; inhibition, % at 2.09 µM; 5,600 compounds, 21% hits; T. cruzi beta-gal in NIH3T3, GalScreen luminescence, 90 h; AID 651740; shares compounds with T cruzi growth-1;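 active = mean inhibition above about 95%, with at least 55% of replicates also reaching it, limit read from the data; inconclusive = meets just one of the two conditions; inactive = meets neither condition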;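 also: plate controls were neutral control median for no effect and positive control median for full effect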
3T3 cytotox = NIH/3T3 (mouse) viability loss | shares compounds with T cruzi growth-1 | NIH/3T3 viability, CellTiter-Glo ATP luminescence, 90 h | cytotoxicity (signal decrease), % at 8.35 µM | 5,600 compounds, 14% hits;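 active = mean signal decrease across replicates above about 35% based on untreated-well scatter, with enough replicates individually passing, limit read from the data; inconclusive = no rule stated though some were filed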;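 also: 0% = median of neutral control wells and 100% = median of positive control wells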
NIH3T3 tox 2 = cytotoxicity in mouse NIH/3T3 fibroblasts | shares compounds with T cruzi growth-1 | NIH/3T3 viability, CellTiter-Glo ATP luminescence, 90 h | inhibition, % at 24.9 µM | 5,600 compounds, 56% hits | AID 651744;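 active = mean loss of cell viability signal at or above a set limit, and enough replicates individually reaching it; inconclusive = meets only the mean limit or only the replicate share; inactive = meets neither condition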;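 also: 0% = median of neutral control wells and 100% = median of positive control wells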
* marks the source's active call; other numbers are inactive results; ? = inconclusive; nt = not tested or not shown. Compounds with a hit are over-represented: about 6.7% of the library has one in this group of screens.

SMILES	Pf Dd2 inh	C diff growth	T cruzi growth-1	T cruzi growth-2	T cruzi growth-3	3T3 cytotox	NIH3T3 tox 2
O=C(NCC[C@@H]1CC[C@@H](NC(=O)C2CCCCC2)[C@@H](CO)O1)c1cc(Cl)cc(Cl)c1	-7.8	6.1	49.6	nt	nt	nt	nt
C[C@H](CO)N1C[C@H](C)[C@@H](CN(C)CC2CCCC2)Oc2cc(C3=CCCC3)ccc2S1(=O)=O	-58.9	8.5	102.8*	103.1*	65.1	8.1	107.2*
C[C@@H]1CCCCO[C@@H](CN(C)C(=O)C2CCCCC2)[C@H](C)CN([C@@H](C)CO)C(=O)c2cc(NC(=O)c3ccccc3)ccc2O1	-19.7	-1.9	13.7	nt	nt	nt	nt
COc1cccc(-c2ccc3c(c2)O[C@H](CN(C)C(=O)c2ccccc2F)[C@H](C)CN([C@H](C)CO)S3(=O)=O)c1	-49.9	-3.6	108.5*	105.3*	77.4	45.1*	74.2*
C[C@@H]1CN([C@@H](C)CO)C(=O)c2cc(NC(=O)Nc3ccccc3)ccc2O[C@@H](C)CCCCO[C@@H]1CN(C)Cc1ccc2c(c1)OCO2	?	5.1	96.7*	100.6*	37.0	42.2*	33.6*
C[C@H](CO)N1C[C@H](C)[C@H](CN(C)S(=O)(=O)c2cn(C)cn2)Oc2ccc(NC(=O)Cc3ccccc3)cc2C1=O	5.6	nt	59.2	nt	nt	nt	nt
O=C(N[C@H]1CC[C@@H](CC(=O)N2CCCCC2)O[C@@H]1CO)c1cccc(F)c1	6.3	0.3	19.2	nt	nt	nt	nt
C[C@@H]1CN([C@@H](C)CO)C(=O)c2cccc(NC(=O)c3ccncc3)c2O[C@H]1CN(C)Cc1ccncc1	-4.8	-2.2	61.1	nt	nt	nt	nt
COc1ccc(NC(=O)Nc2ccc3c(c2)C(=O)N([C@@H](C)CO)C[C@@H](C)[C@@H](CN(C)Cc2ccc(Cl)c(Cl)c2)OCCCC[C@@H](C)O3)cc1	-80.1*	-1.2	126.3*	95.7*	113.8*	1.0	4.8
Cc1noc(C)c1NC(=O)Nc1ccc2c(c1)CC(=O)N([C@H](C)CO)C[C@H](C)[C@H](CN(C)S(=O)(=O)c1ccc(Cl)cc1)O2	-7.1	1.9	15.8	nt	nt	nt	nt
C[C@@H]1CN([C@@H](C)CO)C(=O)c2c(c3ccccc3n2C)-c2ccccc2CO[C@@H]1CN(C)C(=O)CCN(C)C	-79.0	-5.3	-29.9	nt	nt	nt	nt
CCC(=O)N1C[C@@H](C)[C@H](OC)CN(C)C(=O)c2cc(NS(=O)(=O)CC)ccc2OC[C@@H]1C	24.4	nt	-55.3	nt	nt	nt	nt
C[C@H]1CN([C@@H](C)CO)C(=O)c2cc(C#CC3CC3)cnc2O[C@@H]1CN(C)C(=O)Cc1ccccn1	8.4	nt	34.7	nt	nt	nt	nt
CCCC#Cc1ccc2c(c1)O[C@H](CN(C)Cc1ccncc1)[C@H](C)CN([C@@H](C)CO)S2(=O)=O	-36.8	7.0	118.1*	89.9	65.4	?	41.0*
COc1ccc(NC(=O)N(C)C[C@H]2OCCCC[C@H](C)Oc3ccc(NS(=O)(=O)c4ccc(C)cc4)cc3C(=O)N([C@H](C)CO)C[C@@H]2C)cc1	-44.6	nt	19.6	nt	nt	nt	nt
CCC(=O)N1CC[C@@H]2[C@H]1c1cc(-c3ccc(C#N)cc3)ccc1N(C)[C@H]2CO	18.4	0.6	81.0	nt	nt	nt	nt
CCC(=O)N1CCCCN2[C@H](CO)[C@H](c3ccc(-c4cccc(C#N)c4)cc3)[C@@H]2C1	18.1	8.6	92.1	nt	nt	nt	nt
C[C@H]1CCCCO[C@@H](CN(C)C)[C@@H](C)CN([C@@H](C)CO)C(=O)c2cc(NC(=O)Cc3ccccc3)ccc2O1	-10.1	1.5	65.4	nt	nt	nt	nt
C[C@@H]1CN([C@@H](C)CO)C(=O)c2cc(NC(=O)CCCN(C)C)ccc2O[C@H]1CN(C)Cc1ccc(-c2ccccc2)cc1	-43.0	-1.4	nt	nt	nt	nt	nt
COc1ccc2c3c(n(C)c2c1)[C@H](CO)N(Cc1ccccc1)CC31CN(C)C1	-6.6	-0.9	nt	nt	nt	nt	nt
CC(C)C#Cc1ccc2c(c1)O[C@H](CN(C)C(=O)c1cccnc1)[C@H](C)CN([C@H](C)CO)S2(=O)=O	-12.2	-4.4	40.5	nt	nt	nt	nt
